According to PubChem BioAssay (NCI):
This is part of a sample that, as a whole, favours compounds with a hit. Of some 83,000 tested, about 20% had one in any assay.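 Interpretation: 100, growth as untreated; towards 0, rising growth inhibition; 0, no net growth; 0 to -100, cell death. Compounds scoring below 10 were considered active.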 Unmarked numbers belong to inactive results. The source made the active and inactive calls.

Key:
Assay in all cases: NCI-60 one-dose screen, 48 h (100 = growth as untreated, 0 = no growth, -100 = all killed)
Settings in all cases: 10 µM unless noted
T-47D breast = system: T-47D breast
BT-549 breast = system: BT-549 breast
MDA-MB-435 melanoma = system: MDA-MB-435 melanoma
SW-620 colon = system: SW-620 colon
MCF7 breast = system: MCF7 breast
HCT-116 colon = system: HCT-116 colon
HCC-2998 colon = system: HCC-2998 colon
KM12 colon = system: KM12 colon

Row | Structure (SMILES) | growth (T-47D breast) | growth (BT-549 breast) | growth (MDA-MB-435 melanoma) | growth (SW-620 colon) | growth (MCF7 breast) | growth (HCT-116 colon) | growth (HCC-2998 colon) | growth (KM12 colon)
1 | COc1ccc(-c2cc(-c3cccs3)n(N=O)c(=O)c2C#N)cc1 | 97.4% | 104% | 125% | 112% | 95.8% | 105% | 112% | 109%
2 | C=C1CC[C@@H](C(=O)OC)Cc2nc(C)ccc21 | 99% | 122% | 103% | 102% | 98% | 110% | 101% | 108%
3 | Nc1c(C(=O)Nc2c(Cl)cccc2Cl)sc2nc3c(cc12)CCCC3 | 69% | 90.1% | 5.24% (active) | 51% | 43.7% | 47.8% | 92.5% | 68.6%
4 | O=C(/C=C/c1ccc2ccccc2c1)Nc1ncc(Cc2ccccc2)s1 | 25.7% | 72.5% | 66.1% | 42.6% | 50.3% | 21% | 92% | 64.4%
5 | N=C(N)N=Nc1ccc(O)cc1 | 98.8% [100 µM] | 19.3% [100 µM] | 80.4% [100 µM] | 58.9% [100 µM] | 9.71% [100 µM] (active) | 48% [100 µM] | 54.6% [100 µM] | 89.7% [100 µM]
6 | CN(C)c1ccc(C(=O)c2ccc(N(C)C)c(N)c2)cc1N | 21.9% | 31.9% | -32.1% (active) | 10.2% | 15% | 23.6% | 86.1% | 17.7%
7 | CN1CCN(c2ccc3nc(-c4[nH]ncc4Nc4ncnc5c4OCCCN5)[nH]c3c2)CC1 | -27.4% (active) | -74.2% (active) | -80.1% (active) | -58.1% (active) | -57.2% (active) | -11.8% (active) | -84.2% (active) | -72.7% (active)
8 | Cn1c(=O)c2c(nc(Br)n2CC(=O)Nc2ccc(F)cc2)n(C)c1=O | 87.2% | 101% | 112% | 105% | 99.2% | 84.5% | 114% | 101%
9 | C/C(=N\Nc1cc(C)c2cc(C)ccc2n1)c1ccccn1 | -50.4% (active) | 21.2% | -89.4% (active) | -81.3% (active) | -76.1% (active) | -72.6% (active) | -25.9% (active) | -46.9% (active)
10 | OCC1OC(n2cnc3c(Cl)ncnc32)CC1O (stereo not given) | 92.1% | 114% | 104% | 98.7% | 95.2% | 94.1% | 108% | 107%
11 | Cc1nc([P+](c2ccccc2)(c2ccccc2)c2ccccc2)c(Sc2sc(-c3ccccc3)nc2[P+](c2ccccc2)(c2ccccc2)c2ccccc2)o1 | 4.85% (active) | -0.458% (active) | -9.1% (active) | 9.8% (active) | 8.1% (active) | 3.77% (active) | 15.2% | -0.528% (active)
12 | COC(=O)CNc1nc(N(C)O)nc(N(C)O)n1 | 64.8% | 66.9% | 65.7% | 42.8% | 30.7% | 13.8% | 23.4% | 45.2%
13 | Cc1csc(-c2ccc3c(c2)COC3(CCCN(C)C)c2ccc(F)cc2)c1 (stereo not given) | -37.5% (active) | 76.6% | -30.3% (active) | 22.7% | 17.1% | -26.7% (active) | -50.7% (active) | 14.4%
14 | COc1cc2c(cc1-c1c(C)noc1C)ncc1nc(C3CCC(F)(F)CC3)n([C@@H](C)COC(F)F)c12 | 29.2% | 56.3% | 36.5% | 62.5% | 13.6% | 34.1% | 52.3% | 41.8%
15 | N#C/C(=C\c1ccc(-c2ccc(Br)cc2)o1)c1nc(-c2cccs2)cs1 | 40% | 96.8% | 101% | 99.8% | 28.9% | 91% | 91.8% | 95.9%
16 | COc1ccc(-c2nc3ncccn3c2-c2nc3ccc(Br)cc3[nH]2)cc1 | 77.8% | 90.4% | 68.1% | 93.9% | 96.7% | 83% | 97% | 84.5%
17 | O=c1c(CNc2ccc(S(=O)(=O)Nc3nccs3)cc2)coc2ccccc12 | 94.3% | 99.5% | 112% | 101% | 110% | 100% | 105% | 111%
18 | Fc1cccc(-c2[nH]nc3nc(Nc4cccnc4)sc23)c1 | 50.8% | 60.6% | -8.7% (active) | 41.6% | 29.3% | 35% | 70.2% | 22.8%
19 | COc1cc(/C=N/Nc2ncnc3c2c(C)nn3-c2ccc(F)cc2)ccc1O | 79.8% | 90.4% | 95.4% | 131% | 85.3% | 105% | 99.7% | 71.9%
20 | Cc1ccc(N(CC(=O)Nc2ccc(S(=O)(=O)N3CCC(N4CCCC4)CC3)cc2)S(=O)(=O)c2ccc(Cl)cc2)cc1 | -37.2% (active) | 74.1% | -87.6% (active) | -46.8% (active) | 14.2% | -70.5% (active) | -48.9% (active) | 24.5%
21 | CC(=O)NC1=C(C#N)C(c2ccccc2Cl)c2c(ccc3ccccc23)O1 (stereo not given) | 62.5% | 50% | -11.2% (active) | 43% | 42.1% | 47.5% | 85.4% | 51.2%
22 | COc1ccc(-c2nc(Nc3ccc(-c4nc5ccccc5[nH]4)cc3)nc(N3CCOCC3)n2)cc1 | 16.1% | 5.16% (active) | -38% (active) | 3.57% (active) | -44.3% (active) | 4.8% (active) | -19.8% (active) | 12.4%
23 | C=CC(=O)N[C@H](Cc1ccc(-c2cc(Cl)cc(Cl)c2)cc1)[C@H](O)[C@@H](O)C(=O)O | 90% | 87.4% | 102% | 98.1% | 87% | 75.5% | 109% | 99.3%
24 | CC(C)/C=C/CC[C@](C)(O)[C@H]1CC[C@]2(C)[C@@H]1CC[C@@H]1[C@@]3(C)C/C(=C/c4cccc(C(F)(F)F)c4)C(=O)C(C)(C)[C@@H]3CC[C@]12C | 73.8% | 95.9% | 99.3% | 93.3% | 82% | 76% | 104% | 99.8%
25 | CC1(C)NCCC[C@]2(C)[C@H]3CC[C@@H]4[C@H]5[C@H](C(=O)/C=C/c6ccccn6)CC[C@]5(CO)CC[C@@]4(C)[C@]3(C)CC[C@@H]12 | 30.7% | 64.6% | 57.3% | -51% (active) | 20.3% | -7.47% (active) | 47.9% | 25.5%
26 | O=S(=O)(NCCNc1cc(-c2cn(-c3ccccc3)nc2-c2cccc(O)c2)ccn1)c1ccccc1 | 26.4% | 67.8% | 14.7% | 44.4% | 37.2% | 49.5% | 25.4% | 36.7%
27 | Cc1cc(Cl)nc(N(CCCNc2ccnc3cc(Cl)ccc23)Cc2ccco2)n1 | 3.69% (active) | 8.06% (active) | 22.8% | 20% | 12.2% | 3.68% (active) | 22% | 22.4%
28 | COc1ccc(OC)c(-c2c(C#N)c(-c3ccco3)nc3c2c(-c2ccccc2)nn3-c2ccccc2)c1 | 84% | 108% | 106% | 95.8% | 94.7% | 87.8% | 105% | 106%
29 | Cn1cc(-c2csc(-c3cn(CCCN4CCCCC4)c4ccc(F)cc34)n2)c2cccnc21 | 92% | 71.3% | 71.3% | 89.7% | 78.6% | 88.2% | 102% | 94%
30 | COc1ccc(/C(=C\c2ccc3c(c2)OCO3)C(=O)Nc2nc3ccccc3s2)cc1OC | 92.3% | 88.7% | 95.7% | 102% | 89.5% | 73.6% | 102% | 85.4%
